CSC inhib – blocks cancer stem cells | AID 2717 | hit rate 1.1% among 300,000 | inhibition, % at 7.5 µM | cancer stem cell-like cells viability, luminescence; in the data active = inhibition above about 75%; tested in HMLE shEcad cells
Beta apoptosis – blocks beta cell apoptosis. INS-1E cytokine-induced death, ATP luminescence, 48 h; percent of positive-control rescue, neutral wells zero. protection from apoptosis, % (no concentration beside the values). hit rate 0.8% among 300,000;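 active = Every replicate reaches about 75%, or at least half do and their mean reaches it too, limit read from the data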;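 also: 0% = cytokine-treated negative control wells and 100% = positive control rescue; higher means more ATP so stronger rescue from cytokine killing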
PP1 counter – PP1-alpha (human) inhibition in PP5 counter-screen. inhibition, % at 6.7 µM. purified PP1alpha, OMFP fluorescence. P62136. hit rate 0.9% among 320,000;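 active = inhibition above the mean inhibition of all tested compounds plus 3 SD, computed separately for each screening campaign, cut at about 15% in these data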
Calb FLC – C. albicans growth modulation with fluconazole; C. albicans CaCi-2 (fluconazole-resistant clinical isolate) + fluconazole, Alamar Blue growth, 48 h; growth inhibition, % (no concentration beside the values); hit rate 0.57% among 300,000; AID 1979;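 active = growth inhibition above about 58% in most replicates, limit read from the data, passing the limit was not always enough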;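 also: all wells also contain fluconazole at 8 µg/ml as a sub-toxic cotreatment; 0% = median of DMSO wells and 100% = median of geldanamycin control wells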
PP5 inh – PP5 (human) phosphatase inhibition; inhibition, % at 6.7 µM; hit rate 0.18% among 320,000; P53041; purified PP5c, OMFP substrate fluorescence; AID 1987;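 active = inhibition above the campaign's mean inhibition across all tested compounds plus 3 SD, cut at about 9.5% in these data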;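 also: 0% = DMSO only and 100% = 100 µM cantharidin control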
Mdm2-MdmX inh – disrupts the human Mdm2-MdmX interaction | inhibition, % at 8 µM | AID 485346 | hit rate 3% among 330,000 | SaOS-2 split-luciferase Mdm2/MdmX complementation, luminescence;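 active = inhibition of at least 50% at 8 µM in the primary screen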
Target sequence (O15151 whole entry, looked up): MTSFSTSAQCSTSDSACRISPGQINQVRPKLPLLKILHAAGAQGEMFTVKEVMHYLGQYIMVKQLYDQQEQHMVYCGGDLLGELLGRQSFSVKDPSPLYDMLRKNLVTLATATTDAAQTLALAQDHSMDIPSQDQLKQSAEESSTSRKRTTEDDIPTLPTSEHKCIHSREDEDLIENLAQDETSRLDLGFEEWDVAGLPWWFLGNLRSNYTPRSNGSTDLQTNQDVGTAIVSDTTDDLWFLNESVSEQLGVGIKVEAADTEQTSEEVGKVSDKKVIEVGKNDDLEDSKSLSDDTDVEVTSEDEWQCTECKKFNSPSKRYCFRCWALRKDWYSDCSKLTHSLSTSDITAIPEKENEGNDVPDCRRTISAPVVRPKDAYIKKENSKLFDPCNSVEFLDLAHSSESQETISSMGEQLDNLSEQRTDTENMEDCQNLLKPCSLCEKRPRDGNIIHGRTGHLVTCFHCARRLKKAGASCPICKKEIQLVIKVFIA
Target sequence (Q00987 whole entry, looked up): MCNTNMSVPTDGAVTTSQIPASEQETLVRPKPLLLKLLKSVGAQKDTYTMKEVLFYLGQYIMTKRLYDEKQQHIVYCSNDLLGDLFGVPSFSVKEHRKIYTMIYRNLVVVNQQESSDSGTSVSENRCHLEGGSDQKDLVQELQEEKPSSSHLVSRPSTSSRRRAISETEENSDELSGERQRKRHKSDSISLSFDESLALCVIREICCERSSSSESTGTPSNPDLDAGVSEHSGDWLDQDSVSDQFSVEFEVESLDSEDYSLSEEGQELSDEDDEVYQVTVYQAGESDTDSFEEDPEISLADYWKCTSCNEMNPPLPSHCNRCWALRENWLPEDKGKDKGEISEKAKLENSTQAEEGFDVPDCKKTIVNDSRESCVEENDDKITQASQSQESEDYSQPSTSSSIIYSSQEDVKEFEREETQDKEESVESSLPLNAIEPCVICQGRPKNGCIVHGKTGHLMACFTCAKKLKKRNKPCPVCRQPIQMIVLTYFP
PP1 inh confirm – confirmation of human PP1 phosphatase inhibitors; inhibition, % at 6.7 µM; hit rate 52% among 1,900; shares compounds with PP1 counter; purified PP1alpha, OMFP substrate fluorescence; AID 2358;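 active = mean PP1 inhibition above a set limit taken from the earlier primary screen, cut at about 15% in these data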
PP5 counter – inhibits human PP5 phosphatase in PP1 counter-screen. shares compounds with PP1 counter. purified PP5c, OMFP fluorescence. inhibition, % at 6.7 µM. hit rate 4% among 1,900. AID 2360;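 active = mean PP5 inhibition over triplicate wells above about 9.5% taken from the earlier PP1 screen, limit read from the data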
Mdm2-MdmX conf – confirmation of human Mdm2/MdmX interaction inhibitors. shares compounds with Mdm2-MdmX inh. Mdm2-MdmX binding, luminescent assay. inhibition, % at 8 µM. hit rate 55% among 10,000; in the data active = inhibition above about 40%
FLuc counter – inhibits full-length luciferase, flagging false Mdm2/MdmX hits | shares compounds with Mdm2-MdmX inh | AID 504607 | SaOS-2 full-length luciferase counterscreen, luminescence | inhibition, % at 8 µM | hit rate 77% among 6,200;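 active = mean inhibition at 8 µM reaching about 37%, which flags the compound as non-specific, limit read from the data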;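 also: p53-null SaOS-2 cells with luciferase driven by a doxycycline-inducible promoter; compound on cells about two nights before reading with doxycycline added after day one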
An asterisk follows results filed as active; · = no result given; ! = repeats disagree. Hits are enriched below; roughly 4.9% of the tested compounds scored in any of these assays.

SMILES	CSC inhib	Beta apoptosis	PP1 counter	Calb FLC	PP5 inh	Mdm2-MdmX inh	PP1 inh confirm	PP5 counter	others
O=c1[nH]c(O)c(C=Nc2ccccc2Oc2ccccc2)c(=O)[nH]1	3	-5	3	3	2	10	·	·
C=CCN1CC[C@]23c4c5ccc(O)c4O[C@H]2/C(=N/NC(=O)c2ccccc2)CC[C@@]3(O)[C@H]1C5	-14	-6	-3	-9	-1	19	·	·
CCN(CC)C(=O)c1ccc(NC(=O)c2c(C)noc2C)cc1	-10	2	-6	·	3	-14	·	·
CC1CC(NC(=O)C2C3CCC(O3)C2C(=O)O)CC(C)(C)C1 (stereo unspecified)	9	-13	80*	-7	79*	4	30*	48*
Clc1ccc(CCC(Cn2ccnc2)Sc2c(Cl)cccc2Cl)cc1 (stereo unspecified)	86*	16	34*	·	5	42	28*	-3
O=C(O)C1C2CCC(O2)C1C(=O)Nc1ccc(F)c(F)c1 (stereo unspecified)	-10	-2	68*	-6	74*	16	13	22*
COC(=O)C1=C(c2cc3ccccc3s2)C[C@@H]2CC[C@H]1N2C(=O)NCC1CC1	-6	·	0	-1	4	39	·	·
CCCCCC[N+](=O)[O-]	-8	-11	-2	·	1	15	·	·
Nc1ccccc1Cl	-18	-6	-3	·	1	9	·	·
COC(=O)C1=C(c2ccc(Cl)c(C(F)(F)F)c2)C[C@@H]2CC[C@H]1N2C(=O)N1CCCC1	6	3	-1	·	4	-5	·	·
COC(=O)C1=C(N)Oc2cc(C)oc(=O)c2C12C(=O)Nc1ccccc12 (stereo unspecified)	-20	-9	-5	8	-1	11	·	·
O=P1(NCc2ccco2)COc2ccccc2OC1	-10	-6	1	-6	2	28	·	·
CCN(CC)C(=O)c1ccc2c(c1)C1C(Cl)C(Sc3ccccc3[N+](=O)[O-])CC1C(C(=O)O)N2 (stereo unspecified)	17	19	19*	1	1	16	2	2
CC(=O)c1ccccc1NC(=O)C1C2CCC(O2)C1C(=O)O (stereo unspecified)	8	-13	72*	-12	71*	-10	33*	39*
Cc1cc(C(=O)N=Nc2c(O)n(C)c3ccccc23)c(C)o1	13	3	-2	-7	-1	-109	·	·
CC(C)C(=O)Nc1ccc(N2CCN(C)CC2)c(F)c1	-6	4	-1	4	1	12	·	·
CCOC(=O)c1cccc(NC(=O)c2c(O)[nH]c(=O)[nH]c2=O)c1	-6	-2	19*	-7	2	2	12	-2
COc1cc(CC2(CCc3ccncc3)C(=O)NC(=O)NC2=O)cc(OC)c1OC	-13	·	5	-5	1	23	·	·
COC1C(OC(=O)c2ccc(C)[nH]2)C(O)C(Oc2ccc3c(O)c(NC(=O)c4ccc(O)c(CC=C(C)C)c4)c(=O)oc3c2Cl)OC1(C)C (stereo unspecified)	3	·	24*	·	6	25	17*	4
CN1CCc2cc(O)cc3c2[C@H]1Cc1ccc(O)c(O)c1-3	0	-3	6	·	0	6	·	·
Cn1c(NN=O)nc2ccccc21	115*	100*	3	82	3	59*	·	·	Mdm2-MdmX conf=82*;FLuc counter=36
O=C1NC(=O)N(Cc2ccc(F)cc2)C(=O)/C1=C\C=C\c1ccco1	13	-2	21*	8	0	9	23*	-1
Cn1cc(C(=O)N2CCCCC2)c2ccccc21	-5	-8	-5	0	1	10	·	·
CN(C)[C@@H]1C(=O)C(C(N)=O)=C(O)[C@@]2(O)C(=O)C3=C(O)c4c(O)cccc4[C@@](C)(O)C3[C@H](O)C12 (stereo partly specified)	-11	-1	20*	-16	1	16	14	12*!
COC(=O)C1=C(c2ccc(Cl)c(C(F)(F)F)c2)C[C@@H]2CC[C@H]1N2C(=O)N1CCC(O)(c2ccc(Cl)cc2)CC1	·	5	·	·	·	88*	·	·	Mdm2-MdmX conf=16
SMILES	CSC inhib	Beta apoptosis	PP1 counter	Calb FLC	PP5 inh	Mdm2-MdmX inh	PP1 inh confirm	PP5 counter	others
Clc1ccc(C(Cn2ccnc2)OCc2csc3c(Cl)cccc23)c(Cl)c1 (stereo unspecified)	107*	86*	32*	·	2	32	29*	-1
COc1cccc(C(=O)C2CCCN(Cc3cccc4c3OCO4)C2)c1 (stereo unspecified)	1	13	2	108*	2	9	·	·
CC(C)(O)[C@H]1O[C@H]2CC[C@@]3(C)[C@@](O)(CC[C@H]4Cc5c([nH]c6ccccc56)[C@@]43C)C2=CC1=O	16	4	1	·	2	62*	·	·	Mdm2-MdmX conf=50*;FLuc counter=77*
Cc1ccccc1N1C(=O)/C(=C/c2ccco2)C(=O)NC1=S	2	4	69*	4	4	·	35*	2
O=C(Nc1cccc(C(F)(F)F)c1)c1cccn(Cc2ccc3c(c2)OC(F)(F)O3)c1=O	47	-6	3	3	7	1	·	·
O=c1[nH]c(=O)n(CCC2=CCCCC2)c(O)c1/C=N/Nc1cccc2ccccc12	9	8	21*	17	0	0	18*	2
O=C(c1cc(C(=O)NCc2ccccc2)c(=O)n(Cc2ccccc2)c1)c1cc(Cl)ccc1O	49	9	18*	-16	3	56*	16*	1	Mdm2-MdmX conf=29
CCCC1(CCC)C(=O)NC(=Nc2ccc(C)cc2)NC1=O	-1	8	1	-32	1	-53	·	·
O=c1c(C=Nc2cccnc2Cl)c(O)n(CCCCl)c(=O)n1C1CCCCC1	-8	3	-2	5	0	22	·	·
O=c1[nH]c(=S)[nH]c(O)c1N=Nc1cc(S(=O)(=O)Nc2ccc(Cl)cc2)ccc1Cl	·	8	21*	·	2	24	25*	2
COC(=O)C1=C(c2ccc(S(C)(=O)=O)cc2)C[C@@H]2CC[C@H]1N2C(=O)NC1CCCCC1	-10	-4	5	-2	-1	-9	·	·
